# Source: PubChem
# rRNA inh HTS = inhibits bacterial ribosomal RNA function over humanized ribosomes; 350,000 tested, 1.6% active; E. coli WT GFP vs humanized-ribosome RFP mutants, fluorescence, 24 h; hits give low values; DMSO median 0, no signal -100; AID 720706; GFP signal change (wild-type ribosome), % (concentration not given with the values);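 active = significant combined selectivity score with lowered wild-type GFP, culture density cut under 30%, mutant RFP and density less affected; inactive = any of these conditions unmet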
# ADAM17 inh = inhibitors of human ADAM17. P78536. recombinant ADAM17, EDANS/DABCYL FRET peptide cleavage. inhibition, % at 6.95 µM. 370,000 tested, 0.83% active. AID 720648;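 active = inhibition above the mean of compounds lying between control limits plus 3 SD, set per campaign, cut at about 8.5% in these data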;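 also: 0% = DMSO-only wells as the low control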
# Target sequence (P78536 215-824 limits assumed): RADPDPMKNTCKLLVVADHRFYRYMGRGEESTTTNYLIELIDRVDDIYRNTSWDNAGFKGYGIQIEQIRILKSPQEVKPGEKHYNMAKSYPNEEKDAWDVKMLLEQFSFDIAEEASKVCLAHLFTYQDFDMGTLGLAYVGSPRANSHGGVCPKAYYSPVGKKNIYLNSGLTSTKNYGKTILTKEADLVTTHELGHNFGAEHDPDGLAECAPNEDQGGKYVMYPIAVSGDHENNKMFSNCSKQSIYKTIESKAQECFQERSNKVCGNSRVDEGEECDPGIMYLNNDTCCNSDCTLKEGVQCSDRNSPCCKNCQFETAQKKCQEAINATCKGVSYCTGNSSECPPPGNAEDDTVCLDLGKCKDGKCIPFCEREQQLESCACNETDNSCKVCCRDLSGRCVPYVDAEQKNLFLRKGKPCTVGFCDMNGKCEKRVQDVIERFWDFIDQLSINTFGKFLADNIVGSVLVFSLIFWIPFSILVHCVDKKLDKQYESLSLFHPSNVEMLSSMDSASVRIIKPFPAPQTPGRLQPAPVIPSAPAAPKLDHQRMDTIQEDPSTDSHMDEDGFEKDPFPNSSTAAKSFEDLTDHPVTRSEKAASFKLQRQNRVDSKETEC
# FGF22 binding = binders of recombinant human FGF22 by thermal shift. 340,000 tested, 1.5% active. Q9HCT0. SYPRO orange fluorescence; percent of sucrose octasulfate shift, DMSO zero. AID 651658. activity (Tm shift, normalised), % at 9.99 µM;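 active = mean Tm shift, scaled 0 neutral to 100 positive control, at about 1.3% or above, every replicate too, limit read from the data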
# proKLK7 act = activates the human kallikrein-7 zymogen; P49862; purified proKLK7, EDANS-DABCYL substrate fluorescence; 100% is mature enzyme control, 0% vehicle; activation, % at 7 µM; 370,000 tested, 0.9% active;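 active = activation above the mean of all tested compounds plus 3 SD, computed per campaign excluding outliers beyond control limits, cut at about 13% in these data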
# ADAM10 inh = inhibits human ADAM10 | AID 720582 | 370,000 tested, 0.62% active | recombinant ADAM10, EDANS/DABCYL FRET peptide cleavage, 3 h | inhibition, % at 7 µM;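 active = inhibition above a per-campaign cutoff equal to the mean of compounds falling between control-based bounds plus 3 SD, cut at about 20% in these data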;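 also: 0% = DMSO wells while the 100% control is not disclosed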
# proKLK7 act conf = confirmation of human kallikrein-7 zymogen activators. shares compounds with proKLK7 act. purified proKLK7, EDANS-DABCYL substrate fluorescence; scaled: vehicle 0, mature enzyme 100. activation, % at 7 µM. 3,200 tested, 68% active. AID 686949;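 active = activation, as change over the incubation, above the mean of all tested compounds plus 3 SD, cut at about 13% in these data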
# EDANS-DABCYL int = fluorescence interference counter-screen for KLK7 activators; EDANS-DABCYL substrate fluorescence interference, no enzyme, 4 h; solvent 0%, active enzyme control 100%; activation, % at 7 µM; 3,200 tested, 80% active; shares compounds with proKLK7 act;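 active = activation above the all-compound mean plus 3 SD, ignoring values outside control-based bounds, cut at about 4.8% in these data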;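 also: value is the 4 h activation minus the activation read at time zero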
# K7 EDANS ctr = counter-screen for kallikrein-7 activators: EDANS-DABCYL interference, dose response; shares compounds with proKLK7 act; EDANS-DABCYL peptide fluorescence interference, no enzyme; EC50, µM; 250 tested, 20% active;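 active = compounds that raise the fluorescence signal in this interference counterscreen, with EC50 at or below 10 µM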;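 also: intact quenched peptide substrate alone read at 355 nm excitation and 520 nm emission; signal is fluorescence gain from T0 to T4 after four hours at room temperature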
# Numbers without * were called inactive; i = inactive; nt = not tested or not shown; ! = not confirmed by another sample. In the library only some 3.8% were active in any assay of this set; here they are far more common.
SMILES,rRNA inh HTS,ADAM17 inh,FGF22 binding,proKLK7 act,ADAM10 inh,proKLK7 act conf,EDANS-DABCYL int,others
CC1(C(=O)NS(=O)(=O)Cc2cccc(Cl)c2)CCN1C(=O)C1(c2ccc(Cl)cc2)CC1 (stereo unspecified),-20,1,0,0,6,nt,nt,
COc1ccc(N2C(=O)CC(Sc3n[nH]c(-c4cccc(C)c4)n3)C2=O)cc1 (stereo unspecified),-9,-1,0,0,10,nt,nt,
Cc1cccc2c1-c1sc(C(=O)NCCCN3CCCC(C)C3)cc1CO2 (stereo unspecified),-57,i,0,48*,i,62*,70*,
CCOC(=O)[C@]12Cc3c(cc(OC)c(OC)c3OC)[C@H]1N(Cc1ccccc1)C(=O)c1cc(OC)ccc12,3,2,0,0,-6,nt,nt,
C[C@H](O)C#Cc1ccc2c(c1)O[C@@H](CN(C)CC1CCCC1)[C@H](C)CN([C@H](C)CO)S2(=O)=O,2,nt,0,nt,nt,nt,nt,
Cc1ccc(NC(=O)CN(C)S(=O)(=O)c2cccc3cccnc23)cc1C,2,0,0,1,2,nt,nt,
CCCCn1c(=O)nc2n(-c3ccccc3C)c3ccccc3cc-2c1=O,13,-56,0,2,-219,nt,nt,
COc1ccc(C2=Cc3ccc(OC(C)=O)cc3OC2)cc1,8,-24,0,24*,-77,14*,11*,
COc1ccccc1-c1ccc2c(c1)O[C@@H](CN(C)S(=O)(=O)c1ccc(F)cc1)[C@@H](C)CN([C@H](C)CO)S2(=O)=O,-1,nt,0,nt,nt,nt,nt,
COc1ccccc1Oc1c(C)oc2c(CN(C)C)c(O)ccc2c1=O,-13,i,0,51*,i,66*,71*,
CCCCCn1c(=NC(=O)c2ccco2)c(C(=O)OCC)cc2c(=O)n3ccccc3nc21,-6,i,0,24*,i,33*,38*,
COc1ccc(OC)c(/C=N/NC(=O)c2cc[n+](Cc3ccccc3)cc2)c1,8,-9,0,45*,-29,79*,81*,
Cc1ccc(-c2cc(C(=O)NCC3(N(C)C)CCCCC3)c3ccccc3n2)o1,4,-211,0,72*,i,21*,46*,
CS(=O)(=O)NN1C(=O)c2ccccc2NC1c1ccccc1O (stereo unspecified),6,-114,0,36*,-307,6,6.4*,
CN1CCN(c2ccc(-c3cccc4nccn34)cn2)CC1,12,i,0,50*,i,22*,19*,
CCOc1ccc(C(=O)/C=C/Nc2ccc(S(=O)(=O)Nc3cc(C)nc(C)n3)cc2)cc1,-1,-4,0,147*,-11,238*,177*,
O=Cc1c(Sc2ccccc2)nc2ccccn2c1=O,nt,-1,nt,0,5,nt,nt,
Cn1c(=O)c2c(nc(N/N=C/c3cccs3)n2Cc2ccccc2)n(C)c1=O,-5,2,0,0,-4,nt,nt,
Cc1ccccc1-n1c2nc(=O)n(C)c(=O)c-2cc2ccccc21,25,-450,0,21*,i,30*,19*,K7 EDANS ctr=i
CCOc1ccccc1NC(=O)C(OC(=O)c1ccc(CC)cc1)c1ccccc1 (stereo unspecified),nt,-2,nt,0,-4,nt,nt,
COc1ccc2nc(-c3cccc(N)c3)[nH]c2c1,nt,-311,nt,3,i,nt,nt,
O=C(CN1CCN(c2nc(-c3ccccc3)cs2)CC1)Nc1ccc(F)cc1F,nt,5,nt,0,13,nt,nt,
CCN1C=C(C(=O)OC)C(c2cccc(OC)c2OC)C(C(=O)OC)=C1,8,i,0,45*,i,76*,74*,
NC(=O)c1cc2ccc(O)cc2oc1=NCc1ccccc1,-16,i,0,69*,i,117*,125*,
CCOC(=O)N1CCN(C(=O)COC(=O)c2ccccc2NCCO)CC1,-1,i,-1,25*,i,28*,38*,
SMILES,rRNA inh HTS,ADAM17 inh,FGF22 binding,proKLK7 act,ADAM10 inh,proKLK7 act conf,EDANS-DABCYL int,others
c1ccc2c(c1)NC1(CCCC1)n1c-2nc2ccccc21,-1,i,0,82*,i,61*,66*,
CC(=O)N1[C@@H]2CN(C(=O)NC(C)C)C[C@H]1C2c1ccccc1 (stereo partly specified),1,nt,nt,nt,nt,nt,nt,
COc1ccccc1Oc1coc2c(CN3CCN(C)CC3)c(O)ccc2c1=O,nt,-353,nt,74*,i,74*,78*,
COc1ccc(CCNC(=O)COC(=O)c2ccccc2NCCO)cc1OC,-1,i,0,19*,i,26*,34*,
COc1cc(NC(=O)c2c(-c3ccccc3Cl)noc2C)c2ncccc2c1,-1,-1,1,0,7,nt,nt,
CCCC1(C)Nc2ccccc2-c2nc3ccccc3n21 (stereo unspecified),nt,i,nt,63*,i,10,7.1*,
CN(Cc1cn(C)nc1-c1ccc(Oc2ccccc2)cc1)Cc1cnc2ccccn12,5,0,0,0,4,nt,nt,
CCCc1cc(=O)oc2cc(C)cc(OCC(=O)N3CCC(C(N)=O)CC3)c12,20,-113,0,17*,-458,4,10*,
Nc1ccc(-c2nc3ccc(N)cc3s2)cc1,-11,i,0,61*,i,67*,70*,
CC1CN(C(=O)C(C)N2CCN(c3cccc(Cl)c3)CC2)CC(C)O1 (stereo unspecified),0,0,0,0,0,nt,nt,
O=C(Nc1c(-c2ccc(F)c(F)c2)nc2ncccn12)C1CC1,nt,-230,nt,18*,i,52*,57*,
CCC1OC23CCCCC2C(C#N)(C(=N)O3)C1(C#N)C#N (stereo unspecified),nt,-411,nt,14*,i,68*,62*,
CCOc1cc(C(=O)Nc2ccc(S(=O)(=O)N3CCCCC3)cc2)ccc1OCC(=O)N1CCOCC1,3,-1,0,20*,1,14*,15*,
Cc1ccc2oc(C(=O)NCc3ccc(S(N)(=O)=O)cc3)cc(=O)c2c1,7,-9,0,-1,-17,nt,nt,
CCN(CC)C(=O)[C@H]1C[C@H](CC(=O)NCc2ccc(OC)c(OC)c2)C(=O)N2CCc3c([nH]c4cc(-c5ccco5)ccc34)[C@]12C,6,-171,0,141*,i,68*,76*,
Cc1ccc(S(=O)(=O)Nc2cccc3c2O[C@H](CN(C)C(=O)NC2CCCCC2)[C@@H](C)CN([C@@H](C)CO)C3=O)cc1,0,nt,0,nt,nt,nt,nt,
